One assay has as its system Vero E6 infected with SARS-CoV-2. In words: morphology score (similarity to uninfected cells); higher = more like uninfected cells. The settings on record: 24 h.
With `NC[C@H](O)c1ccc(O)c(O)c1` [norepinephrine] (10 µM), the morphology score was -0.067.

The compound `Cc1c2oc3c(C)ccc(C(=O)N[C@@H]4C(=O)N[C@@H](C(C)C)C(=O)N5CCC[C@H]5C(=O)N(C)CC(=O)N(C)[C@@H](C(C)C)C(=O)O[C@@H]4C)c3nc-2c(C(=O)N[C@@H]2C(=O)N[C@@H](C(C)C)C(=O)N3CCC[C@H]3C(=O)N(C)CC(=O)N(C)[C@@H](C(C)C)C(=O)O[C@@H]2C)c(N)c1=O` [actinomycin-d] (0.833333 µM) came in with a morphology score of 0.164.

Compound `CCCCCCCCCC(=O)O[C@H]1CC[C@H]2[C@@H]3CCC4=CC(=O)CC[C@@H]4[C@H]3CC[C@]12C` [Nandrolone decanoate] (10 µM) came in with a morphology score of -0.019.

`CCOc1ccccc1-n1c(C(C)N2CCN(C(=O)COc3ccc(Cl)cc3)CC2)nc2ccccc2c1=O` (centres undefined) [erastin] (0.833333 µM) displayed a morphology score of -0.0506.

Regarding `O=C(O)CCCCC(CCSCc1ccccc1)SCc1ccccc1` (centres undefined) (10 µM), the morphology score was 0.195.

On to `CC(=O)N[C@@H](Cc1c[nH]c2ccccc12)C(=O)OCc1cc(C(F)(F)F)cc(C(F)(F)F)c1` (10 µM), for which the morphology score stood at 0.31.

Compound `NC(=O)C(c1ccccc1)(c1ccccc1)[C@@H]1CCN(CCc2ccc3c(c2)CCO3)C1` [darifenacin] (10 µM) displayed a morphology score of -0.025.

`C[C@H]1NC(=O)NC1=O` [5-methylhydantoin-(D)] (10 µM) displayed a morphology score of 0.121.

Take `O=C(c1ccc(Nc2nccc(-c3cc4ccccc4s3)n2)cc1)N1CCC(N2CCCC2)CC1` (0.833333 µM): the morphology score amounted to 0.629.

Another assay has the same test system. In words: SARS-CoV-2 infection rate relative to infected DMSO; higher = more infection, active = 60 or less. The settings on record: 24 h.
As for `Nc1cccc(CNC(=O)c2ccc(Oc3ccc(OCc4cccc(F)c4)cc3)nc2)c1` (10 µM), the SARS-CoV-2 infection rate was 119% (inactive).

On to `O=c1cc(N2CCOCC2)oc2c(-c3ccccc3)cccc12` (0.833333 µM), for which the SARS-CoV-2 infection rate is 98.5% (inactive).

As to `C[N+]12CCCCC1CCC(=C(c1cccs1)c1cccs1)C2` (centres undefined) [tiquizium] (10 µM), the SARS-CoV-2 infection rate is 93.5% (inactive).

Turning to `C#C[C@]1(O)CC[C@H]2[C@@H]3CCc4cc(OC)ccc4[C@H]3CC[C@@]21C` [mestranol] (10 µM), the SARS-CoV-2 infection rate is 110% (inactive).

For `CO/N=C(\C(=O)N[C@@H]1C(=O)N2C(C(=O)OCOC(=O)C(C)(C)C)=C(C)CS[C@H]12)c1csc(N)n1` [cefetamet-pivoxil] (10 µM), the SARS-CoV-2 infection rate was 96.5% (inactive).

As for `Cc1csc2c(N[C@@H](C)CN3CCN(S(=O)(=O)c4ccc(Cl)c(Cl)c4)CC3)ncnc12` [LPA2-antagonist-1] (10 µM), the SARS-CoV-2 infection rate is 100% (inactive).

For the compound `C#C[C@]1(O)CC[C@H]2[C@@H]3CCC4=Cc5oncc5C[C@]4(C)[C@H]3CC[C@@]21C` [danazol] (10 µM), the SARS-CoV-2 infection rate was 72% (inactive).

As for `Cc1c(N)nc([C@H](CC(N)=O)NC[C@H](N)C(N)=O)nc1C(=O)N[C@H](C(=O)N[C@H](C)[C@@H](O)[C@H](C)C(=O)N[C@H](C(=O)NCCc1nc(-c2nc(C(=O)NCCCNCCCCN)cs2)cs1)[C@@H](C)O)[C@@H](O[C@@H]1O[C@@H](CO)[C@@H](O)[C@H](O)[C@@H]1O[C@@H]1O[C@H](CO)[C@@H](O)[C@H](OC(N)=O)[C@@H]1O)c1cnc[nH]1` [bleomycetin] (0.833333 µM), the SARS-CoV-2 infection rate was 111% (inactive).

Take `CCCCCCOc1ccccc1C(N)=O` [exalamide] (10 µM): the SARS-CoV-2 infection rate is 108% (inactive).

For `CC(C)OC(=O)[C@H](C)N[P@](=O)(CO[C@H](C)Cn1cnc2c(N)ncnc21)Oc1ccccc1` [tenofovir-alafenamide] (10 µM), the SARS-CoV-2 infection rate was 106% (inactive).

For the compound `O=C(O)Cn1c(C(=O)Nc2nc(-c3ccccc3Cl)cs2)cc2ccccc21` (10 µM), the SARS-CoV-2 infection rate is 93% (inactive).

As for `O=c1c(O)c(-c2cc(O)c(O)c(O)c2)oc2cc(O)cc(O)c12` [myricetin] (10 µM), the SARS-CoV-2 infection rate was 110% (inactive).

On to `NC(=O)OCC(COC(N)=O)c1ccccc1` [felbamate] (10 µM), for which the SARS-CoV-2 infection rate was 99% (inactive).

As for `Cc1cc(C(C#N)c2ccc(Cl)cc2)c(Cl)cc1NC(=O)c1cc(I)cc(I)c1O` (centres undefined) [closantel] (10 µM), the SARS-CoV-2 infection rate was 91.5% (inactive).

For `O=c1cc[nH]c(=O)[nH]1` [uracil] (10 µM), the SARS-CoV-2 infection rate is 108% (inactive).

As for `COc1ccccc1NC(=O)OCC1CCN(C(=O)OC(C)(C)C)CC1` (10 µM), the SARS-CoV-2 infection rate is 97% (inactive).

As to `COc1cccc(OC)c1-c1cc(C(=O)N[C@@H](CC(C)C)C(=O)O)nn1-c1ccnc2cc(Cl)ccc12` (10 µM), the SARS-CoV-2 infection rate was 114% (inactive).

`O=C(O)c1cc2occc2[nH]1` (10 µM): the SARS-CoV-2 infection rate was 109% (inactive).

On to `CCCCCCCCCCCCCCCC(=O)OC(CC(=O)[O-])C[N+](C)(C)C` (centres undefined) [palmitoylcarnitine] (0.833333 µM), for which the SARS-CoV-2 infection rate was 106% (inactive).

As for `CC(=O)N[C@@H](CC(C)C)C(=O)O` [acetyl-l-leucine] (10 µM), the SARS-CoV-2 infection rate is 94.5% (inactive).

Regarding `O=C1NC(O)CCN1[C@@H]1O[C@H](CO)[C@@H](O)[C@H]1O` (some centres undefined) [tetrahydrouridine] (10 µM), the SARS-CoV-2 infection rate was 103% (inactive).

For `O=C(c1c2ccccc2cc2ccccc12)N1CCC(N2CCC[C@@H](C(=O)N3CCOCC3)C2)CC1` (10 µM), the SARS-CoV-2 infection rate was 93.5% (inactive).

Regarding `CCN(c1cc(C#CCN2CCOCC2)cc(C(=O)NCc2c(C)cc(C)[nH]c2=O)c1C)[C@H]1CC[C@H](N(C)CCOC)CC1` (10 µM), the SARS-CoV-2 infection rate was 100% (inactive).

Regarding `NC(=O)C1=CN([C@@H]2O[C@H](COP(=O)(O)OP(=O)(O)OC[C@H]3O[C@@H](n4cnc5c(N)ncnc54)[C@H](O)[C@@H]3O)[C@@H](O)[C@H]2O)C=CC1` [coenzyme-I] (10 µM), the SARS-CoV-2 infection rate is 103% (inactive).

With `CN(CC[C@@H](Oc1ccc(-c2ccccc2)cc1)c1ccc(F)cc1)CC(=O)O` (10 µM), the SARS-CoV-2 infection rate is 108% (inactive).

For the compound `CCCCCCCCCCCCc1ccc(S(=O)(=O)Nc2nncs2)cc1` (10 µM), the SARS-CoV-2 infection rate was 93% (inactive).

Turning to `CC(C)[C@H]1C(=O)N[C@@H](CCCNC(=N)N)C(=O)NCC(=O)N[C@@H](CC(=O)O)C(=O)N[C@H](Cc2ccccc2)C(=O)N1C` [cilengitide] (10 µM), the SARS-CoV-2 infection rate was 109% (inactive).

For `O=C(O)CNC(=O)c1c(O)c2ccccc2n(Cc2ccccc2)c1=O` (10 µM), the SARS-CoV-2 infection rate was 102% (inactive).

Take `O=C(CCc1ccncc1)NNC(=O)N1Cc2ccccc2Oc2ccc(Cl)cc21` (10 µM): the SARS-CoV-2 infection rate is 108% (inactive).

Consider `O=C1c2cccnc2OC[C@@H]2CCCN12` (10 µM), for which the SARS-CoV-2 infection rate was 108% (inactive).

For `O=C(O)/C=C(/CC(=O)O)C(=O)O` [cis-aconitic-acid] (10 µM), the SARS-CoV-2 infection rate is 110% (inactive).

As for `NC[C@H](O)c1ccc(O)c(O)c1` [norepinephrine] (10 µM), the SARS-CoV-2 infection rate is 109% (inactive).

Turning to `Cc1c2oc3c(C)ccc(C(=O)N[C@@H]4C(=O)N[C@@H](C(C)C)C(=O)N5CCC[C@H]5C(=O)N(C)CC(=O)N(C)[C@@H](C(C)C)C(=O)O[C@@H]4C)c3nc-2c(C(=O)N[C@@H]2C(=O)N[C@@H](C(C)C)C(=O)N3CCC[C@H]3C(=O)N(C)CC(=O)N(C)[C@@H](C(C)C)C(=O)O[C@@H]2C)c(N)c1=O` [actinomycin-d] (0.833333 µM), the SARS-CoV-2 infection rate was 93% (inactive).

Consider `CCCCCCCCCC(=O)O[C@H]1CC[C@H]2[C@@H]3CCC4=CC(=O)CC[C@@H]4[C@H]3CC[C@]12C` [Nandrolone decanoate] (10 µM), for which the SARS-CoV-2 infection rate was 103% (inactive).

In the case of `CCOc1ccccc1-n1c(C(C)N2CCN(C(=O)COc3ccc(Cl)cc3)CC2)nc2ccccc2c1=O` (centres undefined) [erastin] (0.833333 µM), the SARS-CoV-2 infection rate is 86% (inactive).

Consider `O=C(O)CCCCC(CCSCc1ccccc1)SCc1ccccc1` (centres undefined) (10 µM), for which the SARS-CoV-2 infection rate was 104% (inactive).

For the compound `CC(=O)N[C@@H](Cc1c[nH]c2ccccc12)C(=O)OCc1cc(C(F)(F)F)cc(C(F)(F)F)c1` (10 µM), the SARS-CoV-2 infection rate is 93% (inactive).

For the compound `NC(=O)C(c1ccccc1)(c1ccccc1)[C@@H]1CCN(CCc2ccc3c(c2)CCO3)C1` [darifenacin] (10 µM), the SARS-CoV-2 infection rate was 106% (inactive).

Turning to `C[C@H]1NC(=O)NC1=O` [5-methylhydantoin-(D)] (10 µM), the SARS-CoV-2 infection rate is 102% (inactive).

As for `O=C(c1ccc(Nc2nccc(-c3cc4ccccc4s3)n2)cc1)N1CCC(N2CCCC2)CC1` (0.833333 µM), the SARS-CoV-2 infection rate was 56% (active).
